HT1080 IDH1KD tx: toxicity to HT-1080 IDH1 knockdown cells (counter line); Potency, µM (series often up to 46.1 µM), for inactives: top-dose activity, negative = toxicity, usual class: cytotoxic; 2% of 360,000 active; HT-1080 IDH1 knockdown viability, ATP luminescence, 48 h;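 also: potency is read from the fitted curve at half-maximal effect; 0% = DMSO wells and -100% = cell-free medium wells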
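Using the IDH1-knockdown HT-1080 line run in the same batch and compound series as the NT line, viability after 48 h at 37 °C was determined by CellTiter-Glo luminescence and expressed as % activity.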
ELG1 DNA repair: ELG1-dependent DNA repair inhibition. HEK293T ELG1-luciferase reporter, luminescence, 16 h; DNA damage induced by 5-fluorouridine. Potency, µM (series often up to 46.1 µM), for the others: top-dose activity change, negative = inhibition, most hits filed as inhibitors. 2.3% of 330,000 active. AID 504467; also: potency is read from the fitted curve at half-maximal effect; nearly all actives have a fitted effect of over 55% in size
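Step one: seed 2,000 cells per well. Step two: pin-transfer compound or DMSO alongside 5-fluorouridine. Step three: incubate 16 hr, 37 °C, 5% CO2. Step four: add ONE-Glo, wait 30 min, read luminescence.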
HT1080NT lethal: kills 2HG-producing HT-1080-NT fibrosarcoma cells. HT-1080-NT fibrosarcoma viability, CellTiter-Glo ATP luminescence, 48 h. Potency, µM (titrated, usually from 46.1 µM), inactives show at the highest dose activity, negative = less viability, usual class: cytotoxic. 1.6% of 360,000 active. AID 686970;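 also: NT is the 2HG producing partner of a matched IDH1 knockdown line; potency is read from the fitted curve at half-maximal effect; 0% = DMSO-treated cells and -100% = media-only wells without cells; nearly all actives have a fitted effect of over 55% in size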
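Luminescent CellTiter-Glo readout after 48 hours of compound exposure at 37 degrees C defined viability of HT-1080-NT cells. Activity was normalized to DMSO wells and cell-free media wells; concentration-response curves were fitted and assigned curve classes.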
IL-1B inflam inh: inflammasome signaling inhibition, IL-1 beta readout; THP-1 LPS/ATP IL-1B secretion, AlphaLISA, 16 h; hits give low values; activity change, % at 57.5 µM; 4.7% of 360,000 active; AID 743279; in the data active = activity change below about -50%; inconclusive = mostly about -30% to -49%
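Secreted IL-1B measured by AlphaLISA bead assay after 16 h compound exposure of THP-1 cells; compounds (final up to 57.5 uM) added 1 h before LPS (250 ng/mL) and ATP (1.25 mM) stimulation; lower signal means less secretion.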
TDP1 cell noCPT: qHTS for Inhibitors of human tyrosyl-DNA phosphodiesterase 1 (TDP1): qHTS in cells in absence of CPT; DT40 Tdp1-/- hTDP1 cells, no CPT, ATP luminescence, 48 h; Potency, µM (highest dose often 46.2 µM), inactives show at the top dose activity change, negative = growth inhibition, usual class: inhibitors; 15% of 420,000 active; AID 686978, 2013; also: potency is read from the fitted curve at half-maximal effect; nearly all actives have a fitted effect of over 55% in size
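Stably hTDP1-transfected Tdp1-null chicken DT40 cells were treated with library compounds minus camptothecin and grown for at least 48 hr at 37 °C, after which cellular ATP was quantified by luminescence.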
DT40 TDP1 CPT: DT40-hTDP1 cell growth loss with CPT; Potency, µM (series often up to 46.2 µM), for inactives: at the highest dose activity change, negative = growth inhibition, most hits filed as inhibitors; chicken DT40 Tdp1-/-;hTDP1 cells + 20 nM CPT, ATP luminescence, 48 h; 12% of 420,000 active; also: potency is read from the fitted curve at half-maximal effect; nearly all actives have a fitted effect of over 55% in size
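Chicken DT40 Tdp1-/- cells stably complemented with human TDP1 were seeded at 400 cells/well in medium containing 20 nM camptothecin, exposed to pin-transferred compounds, and grown at 37 °C for at least 48 hr. Viability was read as ATP luminescence.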
Active calls of the source: *; [ ] = dose if it differs, or a comment. Only some compounds are listed: those with a hit (about 19% of all), similar ones and a draw of the others. Unless noted, calls follow the shape of the dose curve; as a rule, active = well fitted curve in the direction sought with a large enough effect; inconclusive = small, poorly fitted or top-dose-only effect, or another doubt; inactive = no such curve, though single readings can be large; an effect the other way counts as inactive or inconclusive. Unless noted, % is scaled to controls: 0 for no effect and ±100 for the full control effect.

For O=C(N[C@@H]1CCC(=O)N(CC[C@H](Sc2ccccc2)c2ccccc2)CC1)OCc1ccccc1 the results were HT1080 IDH1KD tx inconclusive, ELG1 DNA repair inconclusive, HT1080NT lethal inconclusive, IL-1B inflam inh inconclusive, TDP1 cell noCPT 23µM* and DT40 TDP1 CPT inconclusive.
CN(Cc1ccccc1)c1ncc(C=O)s1 was read as HT1080 IDH1KD tx 1%, ELG1 DNA repair inconclusive, HT1080NT lethal -6%, IL-1B inflam inh -20, TDP1 cell noCPT 14% and DT40 TDP1 CPT -1%.
For COc1ccccc1-c1ccc2ncnc(N3CCOCC3)c2c1 the results were TDP1 cell noCPT 21µM* and DT40 TDP1 CPT 18µM*.
`O=C(Nc1nc2ccc(F)cc2s1)C1=NN(c2ccccc2)C(=O)CC1` gave HT1080 IDH1KD tx 0%, ELG1 DNA repair inconclusive, HT1080NT lethal -2%, IL-1B inflam inh 55, TDP1 cell noCPT 2% and DT40 TDP1 CPT -6%.
For Cc1ccc2nc(-c3ccc(C)o3)c(Nc3ccc(F)cc3)n2c1 the results were HT1080 IDH1KD tx 19%, HT1080NT lethal 19%, TDP1 cell noCPT inconclusive and DT40 TDP1 CPT 2%.
`CC1(C)CC(C(=O)N2CCOc3ccc(CN4CCC(Oc5cccnc5)CC4)cc3C2)CCO1` (stereo not drawn) gave TDP1 cell noCPT -23% and DT40 TDP1 CPT inconclusive.
`COc1ccccc1N1CCc2c(C)nc3c(OC)cccc3c21` gave HT1080 IDH1KD tx inconclusive, ELG1 DNA repair -9%, HT1080NT lethal inconclusive, IL-1B inflam inh -72*, TDP1 cell noCPT 4.1µM* and DT40 TDP1 CPT 5.8µM*.
Screening CCNC(=O)C1(C)CCN(Cc2cccc(C(F)(F)F)c2)C1 (stereo not drawn) returned HT1080 IDH1KD tx 8%, HT1080NT lethal 16%, IL-1B inflam inh 0, TDP1 cell noCPT -26% and DT40 TDP1 CPT -26%.
`O=C(NCCc1ccccc1)c1ccc(NC(=O)c2cccnc2)cc1` gave HT1080 IDH1KD tx inconclusive, ELG1 DNA repair 13%, HT1080NT lethal inconclusive, IL-1B inflam inh -9, TDP1 cell noCPT inconclusive and DT40 TDP1 CPT -15%.
For CC1CCCCN1CCNC(=O)c1ccc2c(=O)n(Cc3ccc(Cl)cc3)c(=S)[nH]c2c1 (stereo not drawn) the results were HT1080 IDH1KD tx 23µM*, ELG1 DNA repair inconclusive, HT1080NT lethal 21µM*, IL-1B inflam inh -97*, TDP1 cell noCPT inconclusive and DT40 TDP1 CPT inconclusive.
`S=C(NCc1ccco1)Nc1ccc(Cl)c(Cl)c1` gave HT1080 IDH1KD tx inconclusive, ELG1 DNA repair 2%, HT1080NT lethal inconclusive, IL-1B inflam inh -101*, TDP1 cell noCPT inconclusive and DT40 TDP1 CPT inconclusive.
For Cn1nc(-c2ccc(OCC(=O)Nc3ccccc3)cc2)c2ccccc2c1=O the results were HT1080 IDH1KD tx -1%, ELG1 DNA repair inconclusive, HT1080NT lethal 1%, IL-1B inflam inh -13, TDP1 cell noCPT 26µM* and DT40 TDP1 CPT 23µM*.
Screening Nc1ncncc1-c1ccc(F)cc1 returned HT1080 IDH1KD tx 1%, HT1080NT lethal -11%, IL-1B inflam inh -12, TDP1 cell noCPT inconclusive and DT40 TDP1 CPT -6%.
`CCCCCCN1C=CC(=C/C=C(\C#N)C(=O)OCC)C=C1` gave HT1080 IDH1KD tx 3%, ELG1 DNA repair -2%, HT1080NT lethal -8%, IL-1B inflam inh 0, TDP1 cell noCPT 16µM* and DT40 TDP1 CPT inconclusive.
CCN1CNC(=S)N(CCc2ccccc2)C1 was read as HT1080 IDH1KD tx 15%, ELG1 DNA repair inconclusive, HT1080NT lethal 15%, IL-1B inflam inh -1, TDP1 cell noCPT 8% and DT40 TDP1 CPT 1%.
For COc1ccc(C(=O)C[n+]2ccc(N(C)C)cc2)cc1 the results were HT1080 IDH1KD tx inconclusive, ELG1 DNA repair 0%, HT1080NT lethal -9%, IL-1B inflam inh 22, TDP1 cell noCPT 16µM* and DT40 TDP1 CPT inconclusive.
For Cc1ncc(CO)c(/C=N/NC(=O)c2cc(Br)ccc2O)c1O the results were HT1080 IDH1KD tx inconclusive, ELG1 DNA repair 16µM*, HT1080NT lethal inconclusive, IL-1B inflam inh 95, TDP1 cell noCPT 16µM* and DT40 TDP1 CPT 16µM*.
For Oc1ccc2ccccc2c1C=Nc1ccccc1Br the results were HT1080 IDH1KD tx -27%, ELG1 DNA repair -6%, HT1080NT lethal -24%, IL-1B inflam inh 24, TDP1 cell noCPT -25% and DT40 TDP1 CPT 3%.
`CCN(C(=O)COC(=O)c1ccccc1Oc1ccccc1)c1c(N)n(Cc2ccccc2)c(=O)[nH]c1=O` gave HT1080 IDH1KD tx -3%, HT1080NT lethal 2%, IL-1B inflam inh -3, TDP1 cell noCPT -16% and DT40 TDP1 CPT 0%.
Screening COc1ccc(NC(=O)CN(C)CC(=O)Nc2cccc(F)c2)cc1Cl returned HT1080 IDH1KD tx inconclusive, ELG1 DNA repair -15%, HT1080NT lethal inconclusive, IL-1B inflam inh 0, TDP1 cell noCPT inconclusive and DT40 TDP1 CPT inconclusive.
For c1ccc2c(c1)ccn1c(Cc3ccsc3)c(C3CCCCC3)nc21 the results were HT1080 IDH1KD tx inconclusive, HT1080NT lethal -18%, IL-1B inflam inh 11, TDP1 cell noCPT 15µM* and DT40 TDP1 CPT 18µM*.
Screening Cc1ccc(CN2C(=O)CCC2C(=O)NCCCN2CCC(C)CC2)cc1 (stereo not drawn) returned HT1080 IDH1KD tx 1%, ELG1 DNA repair 3%, HT1080NT lethal 8%, IL-1B inflam inh -7, TDP1 cell noCPT 10% and DT40 TDP1 CPT 20%.
For Cc1ccc(S(=O)(=O)N2Cc3ccccc3CC2C(N)=O)cc1 (stereo not drawn) the results were HT1080 IDH1KD tx 7%, HT1080NT lethal 11%, IL-1B inflam inh 8, TDP1 cell noCPT -13% and DT40 TDP1 CPT -3%.
C=CCn1c(SCC(=O)c2cccs2)nc2sc(CC)cc2c1=O was read as HT1080 IDH1KD tx inconclusive, ELG1 DNA repair 21µM*, HT1080NT lethal -6%, IL-1B inflam inh 9, TDP1 cell noCPT 16µM* and DT40 TDP1 CPT 15µM*.
Cc1ccc(-c2cn3c(n2)sc2cc(C(=O)NCCCN4CCCCC4)ccc23)cc1 was read as TDP1 cell noCPT 1.3µM* and DT40 TDP1 CPT 1.3µM*.
